Results: the supplement of paper PMC3334620
The full ranking holds about 33,000 sequences; the median of “E-score (-0.5 to 0.5)” is about -0.043, and the highest 2% start at about 0.37. This excerpt belongs to a sample that is enriched for the highest values.

biological target: T1, Upc2 (UniProt Q12151); assay: PBM E-score (8-mer binding enrichment) (E-score (-0.5 to 0.5)); higher = stronger / more preferred TF binding; settings: protein concentration: 200 nM; construct: GST-full length
T1 sequence: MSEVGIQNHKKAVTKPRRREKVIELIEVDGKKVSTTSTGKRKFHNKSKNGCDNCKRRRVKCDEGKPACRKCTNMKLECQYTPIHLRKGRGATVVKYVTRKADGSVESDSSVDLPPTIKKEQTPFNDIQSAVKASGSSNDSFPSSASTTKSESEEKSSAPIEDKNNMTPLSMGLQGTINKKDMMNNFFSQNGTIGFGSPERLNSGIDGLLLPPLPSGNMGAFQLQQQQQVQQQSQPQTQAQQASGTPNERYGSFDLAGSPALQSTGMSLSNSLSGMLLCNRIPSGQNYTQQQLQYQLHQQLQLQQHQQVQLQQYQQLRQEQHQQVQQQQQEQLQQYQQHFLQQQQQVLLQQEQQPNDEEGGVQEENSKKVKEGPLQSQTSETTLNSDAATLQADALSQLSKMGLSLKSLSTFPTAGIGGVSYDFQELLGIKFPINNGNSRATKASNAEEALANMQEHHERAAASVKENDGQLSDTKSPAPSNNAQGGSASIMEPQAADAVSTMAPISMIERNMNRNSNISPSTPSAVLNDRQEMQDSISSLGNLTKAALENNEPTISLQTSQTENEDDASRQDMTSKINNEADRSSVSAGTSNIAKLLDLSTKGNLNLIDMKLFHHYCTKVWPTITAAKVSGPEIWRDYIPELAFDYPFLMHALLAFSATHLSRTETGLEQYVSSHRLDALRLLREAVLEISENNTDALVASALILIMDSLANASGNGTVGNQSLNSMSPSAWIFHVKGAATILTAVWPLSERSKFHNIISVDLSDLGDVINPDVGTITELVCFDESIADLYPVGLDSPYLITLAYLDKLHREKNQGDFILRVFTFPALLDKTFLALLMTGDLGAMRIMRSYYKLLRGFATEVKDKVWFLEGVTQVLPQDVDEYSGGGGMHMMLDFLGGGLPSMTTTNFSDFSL
Procedure: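 Universal 'all 10-mer' protein binding microarrays (Agilent AMADID 015681) probed with GST-tagged S. cerevisiae TFs (full-length or DBD) made by in vitro transcription/translation (PURExpress), about 100-200 nM. Bound TF was detected with fluorescent anti-GST. Each ungapped 8-mer (which stands for itself and its reverse complement) is scored by the PBM enrichment score (E-score), a modified Wilcoxon-Mann-Whitney statistic from -0.5 to +0.5, computed with the Universal PBM Analysis Suite. Scale: above 0.35 generally sequence-specific binding.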

Sequence | PBM E-score
CTTCGTGA | 0.112
AATAAACG | 0.429
CCTATGAG | -0.28
CAGTGTCC | -0.141
GCTCATCA | -0.195
GTCGCTTA | 0.396
CGGTACGA | 0.474
CTTTCGTA | 0.416
CTTCTCGA | -0.187
CCGCGTAC | 0.324
ACGAGAAT | 0.396
GCTCCACC | -0.0776
GACGATCA | -0.0322
ACGAGATA | 0.355
CGTAAAGC | 0.403
GGCATAAC | -0.0916
CCTCGTCA | 0.108
AGTTTATA | 0.129
GCCAACGC | -0.0104
GGATGGAA | -0.0401
ACCCTGGC | -0.206
CATACGCC | 0.307
CGCGTAAG | 0.205
ACCGTACC | 0.366
TGTTAGAA | -0.177
GCAATCTA | -0.0928

Sequence | PBM E-score
GCATACCA | 0.00545
CTGTACAG | 0.158
AGGCCGTA | 0.355
CCTAGATA | -0.0107
CGATTTGC | -0.0413
CGTCATGC | -0.202
ACAACGAG | 0.257
ACGAGCGA | 0.379
ATCGAATA | 0.211
TGCTAGCA | -0.0249
CATACAAG | -0.192
GGTACGCA | 0.252
ACTACGAA | 0.185
CCTGCCAA | -0.0976
GCAGTAGC | -0.174
CGAAACCA | 0.201
CACGAAAC | 0.0525
GGCTTTTA | -0.157
AACGACGG | 0.437
CGCTCAGA | 0.121
CAGTACGG | 0.257
AGTATGGC | -0.129
CCTGTACA | -0.0382
CAGTACGC | 0.037
ACCGTAGG | -0.135
AGTTTAAG | 0.0878

Sequence | PBM E-score
ATCGAGAG | 0.0513
AGCCGTGG | -0.17
GGATCGGA | 0.0439
ATTAGCCG | 0.0535
AGTACGGA | 0.224
AACGATGA | 0.387
AGCTTATA | 0.0662
CCTAGGAG | -0.273
AGCGTACG | 0.354
AAACATCG | -0.033
AAACGTGG | 0.255
CCTGGGAC | -0.25
ACAGTTTC | -0.0564
GCGAGCGA | 0.226
AGCCAACC | 0.0299
AACTGTAA | 0.103
CGTACCCA | 0.376
GTCCACAA | -0.215
ACGAGTTA | 0.392
AGTATGGA | -0.128
ACGAAAGG | 0.32
ACACAGCG | 0.104
GTCGTAGA | 0.386
ATGCTGAA | -0.151
CGTTTGAG | 0.396
CCTAGTGA | -0.174

Sequence | PBM E-score
ATTTATAC | 0.41
GAGTACGC | -0.0301
ACGAGAAA | 0.349
CCGTAAAG | 0.395
TAGATTAA | 0.104
CACGAGTA | 0.126
ACGAAACG | 0.403
TATCGCGA | 0.182
AGTACGTA | 0.27
AGCCGTAC | 0.346
AGCTCGAT | -0.0109
TAGAAACA | 0.0409
ACATCGTC | -0.00985
CCTAAACC | 0.0842
AGAAACGG | 0.217
AATAAACA | 0.0907
CCTCTATC | -0.122
GGCAATCA | -0.196
GTACGGAA | 0.377
TAACGTTA | 0.102
CACTAGGA | -0.245
GACGTATC | 0.156
ATTAACGC | 0.143
CTAACCGC | 0.0621
GGTCGTCA | -0.0836
CCTTGCCC | -0.056

Sequence | PBM E-score
GCGAGTAC | 0.204
GAAATGTC | -0.0124
CCCGTAAA | 0.381
ATATACCG | 0.194
GGTTTACA | -0.0166
CGTATCAA | 0.37
TCATGAAA | 0.0303
ATTGGGAC | -0.218
AGGTACGA | 0.47
ATGTCGTC | -0.0259
GGATCTTA | 0.146
ACGTTAAA | 0.269
AACTTTGT | -0.172
CGTACGAA | 0.444
ACGTACAC | 0.297
AGCAGAGG | -0.293
CCACGAGA | -0.277
ACGTATAA | 0.437
CGAACGAA | 0.398
AAGCCTAT | -0.0475
AATATACA | 0.0677
ACGAGCCA | 0.408
ACCGATCC | -0.0521
GATGGGAC | -0.0558
ATCAGTGC | -0.0682
ACTGTGCG | 0.134

Sequence | PBM E-score
GTTGTGAA | 0.00742
AGTTGTTC | 0.127
AGAACGAT | 0.342
AAGTACGA | 0.407
AACGAGTC | 0.414
TACGAAAA | 0.411
AAAAGCGA | 0.175
GGTTTGCA | 0.0633
CGCTCGTC | 0.127
AGTTTGGC | -0.015
CCAGTGAC | -0.217
ACGAGGGA | 0.364
CGCCACCC | -0.0595
GTTTCACA | 0.00208
TCATACCA | -0.0495
AAACTGAC | -0.0907
CCAATCCG | -0.0814
CCCTATCA | -0.325
ATTTTACG | 0.394
AATATACG | 0.465
TTCAGCAA | -0.0506
CGGAGAAA | 0.158
TAGAACCA | -0.0454
ACAGTAGC | -0.0133
ACGAGGTG | 0.367
CTCTTCGC | -0.12

Sequence | PBM E-score
GACGGTGC | 0.0569
TCGAACGA | 0.368
AAACAGGA | -0.139
ACCCTGGA | -0.0506
AAGAGTCA | -0.11
ATGTACTA | 0.0361
GCCCCGCC | 0.112
CTTACGCA | 0.146
ATCGAGGG | -0.0211
CATAAACC | -0.075
AAGATACG | 0.349
GCCCTCGC | 0.219
GAGAACGA | 0.36
CGTACGAC | 0.449
GCGTCGTA | 0.468
CATTCGTA | 0.416
AGCAAGCT | -0.253
GGTCTGTA | 0.0803
CGTATGTC | 0.353
AAACGGTA | 0.367
ATCGAGGA | 0.0976
TCAGGCAA | -0.146
AACCAAGG | -0.0086
GACCCACA | 0.0499
CAGTACAA | -0.0317
GTTGTTTA | 0.0127

Sequence | PBM E-score
CACGACTC | 0.0449
ACGAGACC | 0.347
AACGTATT | 0.212
AAACGCTT | 0.156
ACCGTCGT | 0.394
ACGACAGT | 0.37
CTATGGAA | -0.161
CCGTACCA | 0.368
CTTACGAA | 0.399
CTCCCACC | -0.0368
AGTTAAAG | 0.0271
AAACGGGC | 0.395
GAAACGCA | -0.059
GGCGTTTA | 0.378
ACACCATC | -0.205
ACTCGCCC | -0.205
CAAACCCA | 0.0481
AGTCGAAG | -0.273
GACGCTCC | -0.0386
ACGGTACG | 0.408
CACGTATA | 0.433
ACACGGCG | -0.0227
AGTCGTAA | 0.379
AAGAGACG | 0.102
ACCGACTA | 0.0499
CAAAAGCA | 0.0182

Sequence | PBM E-score
GTTTCGAA | 0.0998
ATCGACAA | 0.0687
CGGTATAA | 0.267
GTGACCAC | -0.283
AAGGCCGT | 0.244
AATCTGAA | -0.00542
ATACGCAA | 0.37
CAAACGAA | 0.467
AACATACT | 0.0309
AGTCCTGA | -0.291
AAACGAGA | 0.469
GACTCTCA | -0.187
CTGTACGC | 0.375
CGTTTATC | 0.425
AATTTACG | 0.335
ATATATAC | 0.265
CGTCGATA | -0.028
AAACGAGG | 0.481
